Out of some 5,500 compounds screened, about 2,000 (36%) were called active. Another 18% or so got no clear call; they are omitted. Rule as the data show it: active = normalized growth mostly below about 0.91 (no sharp cut-off); inconclusive = no clear call, values can overlap the other calls; inactive = mostly above about 0.92. This is one part of the list.
Assay: chemical genetic growth profiling, strain panel (AID 1159580);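 also: tested at 20 µM; growth read once vehicle control cultures reached saturation at 30 °C; 1 = growth at the plate median or of vehicle wells; lower values mean less growth of the strain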
Details: S. cerevisiae deletion strains, growth OD

Measured: normalized growth

COc1ccccc1N1CCN(CCN2C(=O)CC3(CCCC3)CC2=O)CC1
inactive: locus YER002W, strain NOP16, active compounds read low 0.998 | locus YMR263W, strain SAP30, active compounds read low 1 | locus YMR307W, strain GAS1, active compounds read low 0.989 | locus YNL128W, strain TEP1, active compounds read low 0.988 | locus YNL175C, strain NOP13, active compounds read low 0.991 | locus YNL197C, strain WHI3, active compounds read low 0.999 | locus YNL224C, strain SQS1, active compounds read low 1 | locus YOR083W, strain WHI5 (second series), active compounds read low 0.999 | locus YPL055C, strain LGE1, active compounds read low 1 | locus YPL241C, strain CIN2, active compounds read low 1.01

From PubChem BioAssay AID1159580 (chemical genetic matrix, 2015)
